The source of these data is PubChem BioAssay (EPA / NIEHS).

Results filed as inconclusive are left out. Some structures have more than one record in an assay (separate samples or runs), and their calls can disagree. Activity calls are given as the source filed them. How the source made its calls, unless noted: active means hit-call score of the fitted dose curve at least 0.9, where 1 is the maximum; inconclusive means response in the unintended direction; inactive means score below 0.9.

Read-out in assay [1]: UDP glucuronosyltransferase (UGT1A1), UGT1A1 (gene 54658)
The assay can be described thus: LTEA_HepaRG_UGT1A1: Life Technologies and Expression Analysis (LTEA) Assay for UDP glucuronosyltransferase (UGT1A1) using HepaRG (AID 2283538; active means hit-call score of the fitted dose curve at least 0.9, where 1 is the maximum; inactive means score below 0.9). The conditions noted are these: mRNA level, 48 h; actives raise or lower the signal. The gist of the method: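 Differentiated human HepaRG cells in serum-free induction medium were exposed in duplicate for 48 h to eight half-log concentrations up to 100 uM in 0.5% DMSO. UGT1A1 mRNA was quantified by TaqMan qRT-PCR, normalized to ACTB, GAPDH and POLR2A, and fitted bidirectionally against DMSO.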

Read-out in assay [2]: UDP glucuronosyltransferase (UGT1A6), UGT1A6 (gene 54578)
The assay can be described thus: LTEA_HepaRG_UGT1A6: Life Technologies and Expression Analysis (LTEA) Assay for UDP glucuronosyltransferase (UGT1A6) using HepaRG (AID 2283539; active means hit-call score of the fitted dose curve at least 0.9, where 1 is the maximum; inactive means score below 0.9). The conditions noted are these: mRNA level, 48 h; actives raise or lower the signal. In a few lines: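 HepaRG, 48 h post-plating switch to serum-free induction medium; chemical 48 h, 100 uM top, half-log x8, duplicate, 0.5% DMSO. Phenobarbital 1mM induction control. UGT1A6 mRNA by TaqMan qRT-PCR; gain/loss fit vs DMSO.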

Assay [3] is described as follows: LTEA_HepaRG_LDH_cytotoxicity: Cytotoxicity Assessment in the Life Technologies and Expression Analysis (LTEA) Assay (AID 2283563).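 On AC50: LDH activity released into spent culture medium as a marker of cell death.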 The gist of the method:
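Cells were thawed and plated for 48 h. Medium was then replaced with serum-free induction medium. Chemicals (8 half-log points, maximum 100 uM, 0.5% DMSO) were added in duplicate for 48 h, after which spent medium was assayed for LDH.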

Assay [4] is described as follows: TOX21_p53_BLA_p2_viability: Viability Assessment in the Tox21 HCT-116 p53 Agonism Beta-lactamase Assay, Phase 2 (AID 2283591).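 Further: compound exposure lasted 16 h at 37 °C; actives lower the ATP signal meaning cytotoxicity.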 In a few lines:
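HCT-116 p53-bla cells (4000/well) rested 5 h at 37C, then received compounds in DMSO (217-fold dilution) for 16 h at 37C, 5% CO2. After the CCF4 read, CellTiter-Glo was added; ATP luminescence was read after 30 min at room temperature.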

Assay [5] has as its target Cellular tumor antigen p53 (Homo sapiens) (UniProt P04637). The assay can be described thus: TOX21_p53_BLA_p2_ratio: Tox21 HCT-116 p53 Agonism Beta-lactamase Assay, Ratio, Phase 2 (AID 2283592). In a few lines:
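HCT116 p53-bla; 4000 cells/well; 5 h pre-incubation; cpd in DMSO, 217-fold dilution; 16 h 37C/5% CO2; CCF4-AM 2 h RT; Ex 405, Em 460/530 ratio; DMSO = baseline; positive fitting direction.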

Assay [6] can be described thus: TOX21_p53_BLA_p3_viability: Viability Assessment in the Tox21 HCT-116 p53 Agonism Beta-lactamase Assay, Phase 3 (AID 2283593).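 Further: cells exposed to compound for 16 h before reading.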 In a few lines:
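HCT-116 cells (4000/well) rested 5 h at 37C, then got DMSO compounds by pin tool (217-fold dilution) for 16 h at 37C, 5% CO2. After the bla read, CellTiter-Glo was added and luminescence read at 30 min, room temperature.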

Assay [7] deals with Cellular tumor antigen p53 (Homo sapiens) (UniProt P04637). The assay is described as follows: TOX21_p53_BLA_p3_ratio: Tox21 HCT-116 p53 Agonism Beta-lactamase Assay, Ratio, Phase 3 (AID 2283596). The gist of the method: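 HCT116 p53-bla cells (4000/well) given compound in DMSO (217-fold dilution) after 5 h, incubated 16 h at 37C. CCF4-AM substrate 2 h at room temperature; 460/530 nm emission ratio, gain fitted against DMSO.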
Cellular tumor antigen p53 (Homo sapiens), sequence (P04637 whole entry, looked up): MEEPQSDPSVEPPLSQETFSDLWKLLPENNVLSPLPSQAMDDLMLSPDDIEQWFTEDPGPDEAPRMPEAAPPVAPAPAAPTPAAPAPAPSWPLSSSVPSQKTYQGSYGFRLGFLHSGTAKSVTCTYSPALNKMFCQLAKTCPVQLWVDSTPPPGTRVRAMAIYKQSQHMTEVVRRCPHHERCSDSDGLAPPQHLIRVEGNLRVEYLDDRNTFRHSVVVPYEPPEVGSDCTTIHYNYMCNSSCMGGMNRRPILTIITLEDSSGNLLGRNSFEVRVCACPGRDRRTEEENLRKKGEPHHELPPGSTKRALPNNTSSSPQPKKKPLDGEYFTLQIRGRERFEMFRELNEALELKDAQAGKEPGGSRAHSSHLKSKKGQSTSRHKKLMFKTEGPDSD

The nature of assay [8]: TOX21_p53_BLA_p4_viability: Viability Assessment in the Tox21 HCT-116 p53 Agonism Beta-lactamase Assay, Phase 4 (AID 2283597).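 Further: hits lower the luminescence signal meaning cytotoxicity.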 In a few lines: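 Cells plated, 5 h pre-incubation; DMSO compounds pinned (217-fold dilution); 16 h, 37C/5% CO2; CCF4-AM 2 h RT; CellTiter-Glo 30 min RT; luminescence read.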
In assay [9] the target is Cellular tumor antigen p53 (Homo sapiens) (UniProt P04637). The assay is described as follows: TOX21_p53_BLA_p5_ratio: Tox21 HCT-116 p53 Agonism Beta-lactamase Assay, Ratio, Phase 5 (AID 2283599). The gist of the method: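 HCT-116 cells carrying a p53-inducible beta-lactamase reporter were seeded at 4000 cells/well and dosed after 5 h with compound in DMSO (217-fold dilution). After 16 h at 37C, CCF4-AM substrate was added for 2 h, and the 460/530 nm emission ratio was scored as gain-of-signal versus DMSO.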

Assay [10] is described as follows: TOX21_p53_BLA_p5_viability: Viability Assessment in the Tox21 HCT-116 p53 Agonism Beta-lactamase Assay, Phase 5 (AID 2283600). The gist of the method: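 4000 cells/well; 5 h pre-incubation; DMSO compounds pin-transferred, 217-fold dilution; 16 h, 37C/5% CO2; CCF4-AM 2 h RT; CellTiter-Glo 30 min RT; luminescence.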
The target in assay [11] is Cellular tumor antigen p53 (Homo sapiens) (UniProt P04637). The assay can be described thus: TOX21_p53_BLA_p4_ratio: Tox21 HCT-116 p53 Agonism Beta-lactamase Assay, Ratio, Phase 4 (AID 2283601). The gist of the method: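 HCT116 cells carrying an inducible beta-lactamase reporter were plated at 4000 cells/well, rested 5 h, then exposed to compounds in DMSO (217-fold dilution) for 16 h at 37C. CCF4-AM substrate was loaded 2 h at room temperature; 460/530 nm emission ratio scored gain-of-signal versus DMSO.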

Assay [12] can be described thus: Tanguay_ZF_120hpf_MORT_legacy: (Legacy) Oregon State University Tanguay Lab 120 Hour Post-fertilization zebrafish Assay for Mortality (AID 2283633).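 On AC50: fitted as increase in binary mortality versus DMSO negative control.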 In a few lines:
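5D WT zebrafish, chorion removed 4 hpf; 1 embryo/well from 6 hpf; static exposure to 120 hpf, 28C, dark, sealed. Final DMSO 0.64%. Readout: binary mortality, brightfield, 24 + 120 hpf; DMSO as negative control.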

Assay [13] in a line: Tanguay_ZF_120hpf_YSE_legacy: (Legacy) Oregon State University Tanguay Lab 120 Hour Post-fertilization zebrafish Assay for Yolk Sac Edema (AID 2283634).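 On AC50: actives raise the incidence of yolk sac edema above the DMSO baseline.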 In a few lines:
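Dechorionate (pronase, 4 hpf) → place one 6 hpf embryo per well → static compound exposure, sealed and foil-covered, 28C, to 120 hpf → record yolk sac edema as present or absent. Final DMSO 0.64%.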

A short description of assay [14]: Tanguay_ZF_120hpf_OTIC_legacy: (Legacy) Oregon State University Tanguay Lab 120 Hour Post-fertilization zebrafish Assay for Otic Vesicle Malformation (AID 2283639). In a few lines: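 Tropical 5D wild-type zebrafish embryos were exposed statically in sealed, foil-covered plates at 28C until 120 hpf, with 0.64% (vol/vol) DMSO final. Otic vesicle malformation was scored present/absent by brightfield microscopy, with DMSO as baseline.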

Assay [15] can be described thus: Tanguay_ZF_120hpf_AXIS_legacy: (Legacy) Oregon State University Tanguay Lab 120 Hour Post-fertilization zebrafish Assay for Body Axis Malformation (AID 2283635).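 On AC50: potency for an increased fraction of larvae scored with body axis malformation.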 The gist of the method:
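Chorion is removed with pronase at 4 hpf, then single 6 hpf embryos are dosed (final DMSO 0.64%) and held statically at 28C in sealed, foil-covered plates. At 120 hpf body axis malformation is recorded as present or absent.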

A short description of assay [16]: Tanguay_ZF_120hpf_EYE_legacy: (Legacy) Oregon State University Tanguay Lab 120 Hour Post-fertilization zebrafish Assay for Eye Malformation (AID 2283636).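 Further: binary presence or absence of eye malformation scored by brightfield in 120 hpf larvae.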 The gist of the method: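 Dechorionated wild-type Tropical 5D zebrafish embryos were exposed statically from 6 hpf, one per well, to 120 hpf at 28C in sealed, foil-covered plates with 0.64% DMSO. Eye malformation was scored present/absent by brightfield microscopy against DMSO controls.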

Assay [17] is described as follows: Tanguay_ZF_120hpf_JAW_legacy: (Legacy) Oregon State University Tanguay Lab 120 Hour Post-fertilization zebrafish Assay for Jaw Malformation (AID 2283638).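 On AC50: active means more embryos with jaw malformation than DMSO controls.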 The gist of the method:
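Steps: dechorionate 4 hpf embryos (pronase); plate 1/well at 6 hpf; add test chemical, 0.64% DMSO final; seal, cover, hold at 28C statically to 120 hpf; score jaw defect presence/absence microscopically. Dead embryos not scored.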

Assay [18] in a line: ATG_XTT_Cytotoxicity: Cytotoxicity Assessment in the Attagene TRANS-FACTORIAL HepG2 Assay (AID 2283584). The gist of the method: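 Cells: human HepG2, transiently transfected with MRTU reporter constructs. Exposure 24 h. Readout: XTT, cell number. Baseline/neg ctrl DMSO; loss-of-signal scored.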
Assay [19] in a line: Tanguay_ZF_120hpf_SNOU_legacy: (Legacy) Oregon State University Tanguay Lab 120 Hour Post-fertilization zebrafish Assay for Snout Malformation (AID 2283637). The gist of the method:
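Tropical 5D wild-type zebrafish embryos, dechorionated with pronase at 4 hpf, were exposed singly from 6 hpf to 120 hpf statically at 28C in 0.64% DMSO. Snout malformation was scored present/absent by brightfield microscopy, fitted against DMSO.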

In the case of `CCOP(=S)(OCC)Oc1cc(C)nc(C(C)C)n1`, the concentration at half-maximal activity (AC50) in assay [1] is 10.5 µM (active); in [6] it was 49.5 µM (active); in assay [7], 67.9 µM (active); in assay [9], 41.7 µM (active); in assay [10] it was 36.1 µM (active). The compound was classed as inactive in assay [2], in [3], in [4], in [5], in assay [6] and in assay [7]. The compound was called inactive in assay [8], in assay [10], in assay [11], in assay [12], in [13] and in assay [14].
Regarding `CC(Oc1cccc(Cl)c1)C(=O)O` (stereo not drawn), in assay [1], the half-maximal activity concentration (AC50) is 10.1 µM (active). For the same compound, the result in assay [2], in assay [3], in assay [5], in assay [7], in assay [8] and in assay [9] was inactive. The call in assay [10], in assay [12], in [13], in [15], in [16] and in [17] was inactive. Moreover, in assay [14], the call was inactive.
Turning to `COc1ccc(C(=CC(=O)N2CCOCC2)c2ccc(Cl)cc2)cc1OC`, the concentration at half-maximal activity (AC50) in assay [1] is 11.1 µM (active); in assay [13], 48.3 µM (active); in assay [15], 9.11 µM (active); in assay [16], 16.4 µM (active); in assay [17] it was 43.7 µM (active); in assay [14] it was 42.6 µM (active). In addition, the compound was called inactive in assay [2], in assay [3], in [18], in [4], in [7] and in assay [8]. Further, the call in [10] and in assay [12] was inactive.
As for `Cc1ccn2nc(S(=O)(=O)Nc3c(F)cccc3F)nc2n1`, the compound was classed as inactive in assay [1], in assay [2], in [3], in assay [12], in assay [13] and in assay [15]. Besides, the compound was called inactive in assay [16], in [19], in [17] and in assay [14].
For the compound `CN(C)[C@@H]1C(=O)C(C(N)=O)=C(O)[C@@]2(O)C(=O)C3=C(O)c4c(O)cccc4[C@@](C)(O)[C@H]3[C@H](O)[C@@H]12`, the outcome in [1], in assay [2], in [3], in [18], in assay [12] and in assay [13] was inactive. Moreover, the compound was called inactive in assay [15], in [16], in assay [17] and in [14].
As to `CSC1=N[C@@](C)(c2ccccc2)C(=O)N1Nc1ccccc1`, the AC50 in [1] is 32.1 µM (active); in assay [2], 33.2 µM (active); in assay [3], 32.4 µM (active); in assay [12], 12.6 µM (active); in assay [13], 3.52 µM (active). Besides, the compound was classed as inactive in assay [4], in assay [5], in assay [6], in [7], in assay [8] and in assay [9]. Also, the compound was classed as inactive in [10], in assay [15], in assay [16], in assay [17] and in [14].
As for `CCc1cccc(CC)c1N(COC)C(=O)CCl`, the AC50 in [1] was 66.5 µM (active); in assay [12], 13.4 µM (active). For the same compound, the outcome in assay [2], in assay [3], in [13], in assay [15], in [16] and in assay [19] was inactive. For the same compound, the compound was classed as inactive in assay [17] and in assay [14].
As for `CCCSP(=O)(OCC)SCCC`, the AC50 in assay [1] is 22.8 µM (active). The compound was called inactive in assay [2], in assay [3], in assay [13], in [15], in assay [16] and in [17]. Also, the compound was called inactive in [14].
As for `C=C(C)[C@H]1Cc2c(ccc3c2O[C@@H]2COc4cc(OC)c(OC)cc4[C@@H]2C3=O)O1`, the AC50 in assay [1] is 23.7 µM (active); in assay [2], 23.4 µM (active); in [3], 6.74 µM (active); in assay [12], 0.347 µM (active). Also, the result in assay [13], in [15], in [16], in assay [17] and in assay [14] was inactive.
